Compound activity (PubChem)
This is a sample that favours compounds with a hit; in the whole collection about 3.6% have one here.
KKLEB cytotox = CF airway cell cytotoxicity counter-screen; activity change (cytotoxicity), % at 5 µM; KKLEB CF airway cells viability, ATPlite luminescence, overnight; stronger effect = lower value; cells stimulated with P. aeruginosa culture filtrate; 0.36% of 360,000 active; AID 602141;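 active means corrected activity change at or below -50% at 5 µM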
HSP90 inh = blocks HSP90-mediated luciferase refolding in reticulocyte lysate | Rabbit reticulocyte lysate, luciferase refolding luminescence, 3 h | 0.91% of 290,000 active | inhibition, % at 5.6 µM;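 active means inhibition above the screen-wide mean plus 3 SD, computed separately per campaign, cut at about 16% in these data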;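 further: 0% = DMSO wells and 100% = 60 µM geldanamycin wells; inhibitors lower the luminescence because luciferase stays unfolded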
Mdm2 MdmX PPI = human Mdm2/MdmX binding inhibition | 3% of 330,000 active | inhibition, % at 8 µM | O15151+Q00987 | SaOS-2 split-luciferase Mdm2/MdmX complementation, luminescence;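 active means inhibition of at least 50% at 8 µM in the primary screen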
Target sequence (O15151 whole entry, looked up): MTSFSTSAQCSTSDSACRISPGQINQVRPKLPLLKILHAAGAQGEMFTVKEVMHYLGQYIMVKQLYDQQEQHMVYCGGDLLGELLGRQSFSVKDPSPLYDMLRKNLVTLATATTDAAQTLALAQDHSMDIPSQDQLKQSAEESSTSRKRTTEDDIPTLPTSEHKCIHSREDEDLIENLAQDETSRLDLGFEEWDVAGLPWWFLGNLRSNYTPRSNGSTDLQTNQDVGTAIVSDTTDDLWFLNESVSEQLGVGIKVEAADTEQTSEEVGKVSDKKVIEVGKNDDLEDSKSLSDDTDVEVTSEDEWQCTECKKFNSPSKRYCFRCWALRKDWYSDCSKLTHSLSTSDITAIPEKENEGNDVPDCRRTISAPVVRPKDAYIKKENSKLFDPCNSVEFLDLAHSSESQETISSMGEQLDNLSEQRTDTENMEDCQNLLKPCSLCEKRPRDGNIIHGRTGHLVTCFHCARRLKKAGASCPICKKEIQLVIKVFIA
Target sequence (Q00987 whole entry, looked up): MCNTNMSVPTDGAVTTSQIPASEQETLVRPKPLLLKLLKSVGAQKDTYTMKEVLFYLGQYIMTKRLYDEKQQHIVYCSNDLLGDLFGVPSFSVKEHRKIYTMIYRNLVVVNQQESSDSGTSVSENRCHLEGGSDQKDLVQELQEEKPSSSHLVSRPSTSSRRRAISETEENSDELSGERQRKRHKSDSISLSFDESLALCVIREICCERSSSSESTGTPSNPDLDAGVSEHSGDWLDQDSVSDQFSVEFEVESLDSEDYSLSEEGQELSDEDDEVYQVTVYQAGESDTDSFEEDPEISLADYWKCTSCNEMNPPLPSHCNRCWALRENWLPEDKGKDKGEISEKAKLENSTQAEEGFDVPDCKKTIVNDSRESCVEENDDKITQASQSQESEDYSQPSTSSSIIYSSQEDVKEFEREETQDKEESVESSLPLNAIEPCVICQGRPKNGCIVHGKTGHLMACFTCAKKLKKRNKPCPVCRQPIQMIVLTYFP
Peg3 prom inh = inhibitors of Peg3 promoter | HeLa PEG-Prom luciferase reporter, luminescence, overnight | inhibition, % at 20 µM | 1.7% of 360,000 active | AID 588405;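 active means inhibition of at least 50% at 20 µM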
CF NFkB block = inhibitors of cystic fibrosis induced NF-kB; 0.86% of 360,000 active; inhibition, % at 5 µM; KKLEB NF-kB-GFP reporter, PAF-induced, GFP fluorescence overnight; AID 588850;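 active means at least 50% inhibition at 5 µM, scaled per plate between neutral and stimulator controls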;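 further: PAF is a Pseudomonas aeruginosa culture filtrate used as stimulus; plate controls were PAF-stimulated DMSO wells for no effect and unstimulated DMSO wells for full effect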
LGR2 inh = blocks bursicon-induced cAMP signaling via Drosophila LGR2; HEK293 LGR2, CRE-luciferase, bursicon-stimulated, 4 h; inhibition, % at 9.99 µM; 0.35% of 380,000 active; AID 720647;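 active means drop in luminescence signal, shown as inhibition above about 50% in the replicate tests, limit read from the data, passing the limit was not always enough; inconclusive means probably only some replicates passing the limit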;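 further: agonist challenge used bursicon conditioned medium at about half maximal strength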
Mdm2 MdmX conf = confirmation of human Mdm2/MdmX interaction inhibitors. shares compounds with Mdm2 MdmX PPI. Mdm2-MdmX binding, luminescent assay. inhibition, % at 8 µM. 55% of 10,000 active. AID 489028; in the data active means inhibition above about 40%
FLuc counter = counter-screen for Mdm2/MdmX inhibitors: full-length luciferase; inhibition, % at 8 µM; 77% of 6,200 active; shares compounds with Mdm2 MdmX PPI; AID 504607; SaOS-2 full-length luciferase counterscreen, luminescence;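 active means mean inhibition at 8 µM reaching about 37%, which flags the compound as non-specific, limit read from the data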;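 further: p53-null SaOS-2 cells with luciferase driven by a doxycycline-inducible promoter; compound on cells about two nights before reading with doxycycline added after day one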
Active calls of the source: *; ? = inconclusive; . = not tested or not shown; ! = not confirmed by another sample.

SMILES	KKLEB cytotox	HSP90 inh	Mdm2 MdmX PPI	Peg3 prom inh	CF NFkB block	LGR2 inh	Mdm2 MdmX conf	FLuc counter
O=C1/C(=C/c2ccc(O)c([N+](=O)[O-])c2)SC(=S)N1Cc1ccccc1	-24.2	-2.6	62.1*	17.7	38.5	-0.3	44.9*	70.5*
CCOc1cccc(/C=N/NC(=O)c2cc(-c3cccn3C)n[nH]2)c1O	9.8	-1.1	62.9*	40.4	-7.9	11.4	62.5*	51.6*
COc1cc2c(cc1OC)CN(c1nc(CN3CCOCC3)nc3sc4c(c13)CCC(C)C4)CC2 (stereo unspecified)	-14.5	3.1	63.9*	10.3	3.2	2.2	28.4	73.7*
CC(C)CN(C(=O)COC(=O)C12CC3CC(CC(C3)C1)C2)c1c(N)n(Cc2ccccc2)c(=O)[nH]c1=O	-11.0	.	61.1*	41.0	7.1	?	72.4*	47.0*
NC1=NC[C@H](c2ccccc2)N1CCCCC1CCCCC1	-25.8	.	50.8*	99.8*	4.6	6.8	28.4	.
CCc1ccc(/C=C2\SC(=S)N(CCCC(=O)Nc3ccc(C(=O)O)cc3)C2=O)cc1	6.7	-0.9	40.4	-9.2	8.3	-1.4	.	.
COCCCN(C(=O)c1ccc(N2CCCC2=O)cc1)c1c(N)n(Cc2ccccc2)c(=O)[nH]c1=O	3.9	.	2.1	-5.8	-5.1	16.0	.	.
Cc1ccc(-n2c(C)c([N+](=O)[O-])c3ccc(O)cc32)cc1	.	1.5	50.0	.	.	5.3	64.6*	10.3
Cc1cc(C)c2nc(NNC(=O)c3cc(-c4cccs4)nc4ccccc34)sc2c1	-3.5	5.3	76.5*	51.7*	11.7	0.0	67.8*	56.8*
CO[C@@H]1CN(C)C(=O)c2ccc(NC(C)=O)cc2OC[C@@H](C)N(C(=O)c2ccccc2F)C[C@@H]1C	.	.	.	.	.	2.5	.	.
COc1cc(C2C(C#N)=C(N)N(Nc3ccccc3)C3=C2C(=O)CC(C)(C)C3)ccc1OCc1cccc(F)c1 (stereo unspecified)	5.3	2.6	61.5*	25.1	-21.2	4.4	18.6	.
COc1cc2nc(SCC(N)=O)n(CCC3=CCCCC3)c(=O)c2cc1OC	-3.7	-2.4	79.6*	9.1	-13.2	15.6	14.2	.
COc1ccc(CN(C)C[C@@H]2Oc3ccc(NC(=O)CCC(F)(F)F)cc3CC(=O)N([C@@H](C)CO)C[C@@H]2C)cc1	.	.	.	.	.	12.4	.	.
Cc1nc(Nc2nc(CSc3ccc(Cl)cc3)cc(=O)[nH]2)nc2ccccc12	2.1	-3.7	25.0	12.6	-0.8	-4.7	.	.
C[C@@H]1CCCCO[C@@H](CN(C)C(=O)c2ccccc2)[C@H](C)CN([C@@H](C)CO)C(=O)c2cc(NS(=O)(=O)c3ccccc3)ccc2O1	.	.	.	.	.	-0.1	.	.
COc1cccc(C(=O)Nc2ccc3nc(N4CCN(c5ncccn5)CC4)cc(C)c3c2)c1OC	.	3.8	97.9*	.	.	.	88.2*	6.8
CCCNC(=O)N[C@@H]1C=C[C@@H](CC(=O)NC2CCCCC2)O[C@@H]1CO	.	.	.	.	.	-14.7	.	.
C[C@@H]1CN([C@H](C)CO)C(=O)Cc2cc(NC(=O)Cn3cnnn3)ccc2O[C@H]1CN(C)S(=O)(=O)c1ccccc1	.	.	.	.	.	0.9	.	.
Cc1ccc(O)c(/C=N/NC(=O)Cc2ccc(Cl)cc2)c1	-24.2	-4.3	64.3*	38.6	12.6	8.7	50.8*	33.6
COC(=O)c1ccc2nc(NC(=O)CSCC(=O)OCC(=O)c3ccccc3)sc2c1	8.5	3.9	9.7	-135.3	4.2	-8.6	.	.
Cc1onc(-c2ccccc2)c1C(=O)Nc1sc2c(c1C#N)CCC(C)C2 (stereo unspecified)	-14.1	6.8	59.3*	12.6	19.0	7.8	54.6*	55.9*
O=C(NCCc1ccccc1)c1cc(-c2ccccc2)c(N2CCOCC2)s1	4.5	.	0.4	-3.8	-10.7	28.0	.	.
Cc1ccc(C)c(C(=O)COC(=O)c2cc([N+](=O)[O-])ccc2N2CCOCC2)c1	-31.9	.	3.3	-8.8	30.0	-24.2	.	.
CC(/C=N/NC(=O)c1cc(-c2ccc(Cl)cc2)nc2ccccc12)=C\c1ccco1	-8.8	5.4	66.4*	-0.4	-13.6	6.6	-0.5	.
CNC(=O)c1nnsc1S(=O)c1ccc(Cl)cc1 (stereo unspecified)	-5.7	1.5	97.9*	102.6*	90.9*	102.4*	94.3*	2.9
SMILES	KKLEB cytotox	HSP90 inh	Mdm2 MdmX PPI	Peg3 prom inh	CF NFkB block	LGR2 inh	Mdm2 MdmX conf	FLuc counter
O=C(COc1cccnc1[N+](=O)[O-])Nc1ccc(F)cc1	-0.4	.	7.2	-110.5	13.9	-13.4	.	.
COc1ccccc1C(=O)NC(=Nc1nc2ccccc2o1)NC(=O)c1ccccc1OC	-0.4	0.6	87.5*	86.1*!	-56.5	-29.6	55.1*	88.2*
COc1ccc(/C=C/C(=O)c2ccc([N+](=O)[O-])o2)cc1OC	.	.	95.6*	.	.	98.7*	92.8*	56.5*
Cc1oc(-c2ccc(Cl)cc2)nc1CN1CCC(C(=O)NCCCN2CCCC(C)C2)CC1 (stereo unspecified)	-13.4	-3.2	100.4*	43.2	5.4	-11.6	96.3*	21.2
C[C@@H]1CN([C@H](C)CO)C(=O)c2cccc(NS(=O)(=O)c3cccs3)c2O[C@@H]1CN(C)S(=O)(=O)c1cccs1	.	.	.	.	.	-8.3	.	.
CCc1ccc(NC(=O)c2ccc(F)c(S(=O)(=O)NCC3COc4ccccc4O3)c2)cc1 (stereo unspecified)	3.2	-0.1	55.6*	3.7	12.1	8.4	40.0*	55.1*
CCN1CCN(c2ccc(S(=O)(=O)N3CCCCC3)cc2NC(=O)/C=C/c2cc(OC)ccc2OC)CC1	-9.4	2.1	100.4*	101.2*	-4.1	16.2	44.8*	63.2*
O=C(Nc1nc(-c2ccncc2)cs1)c1ccc(F)cc1	13.7	-0.4	66.3*	-10.9	-7.9	-16.7	22.2	.
Cn1c(=O)c(C(=O)Nc2ccccc2S(N)(=O)=O)c(O)c2ccccc21	4.7	1.0	-15.7	-75.9	15.2	-23.1	.	.
C[C@@H]1CN([C@H](C)CO)C(=O)Cc2cc(NC(=O)Nc3ccc4c(c3)OCO4)ccc2O[C@H]1CN(C)C(=O)Nc1cccc2ccccc12	.	.	.	.	.	-13.0	.	.
COC(=O)c1cccc2c1-c1ccccc1/C2=N/O	-15.1	-3.3	83.5*	12.1	72.5*	.	75.5*	37.3*
COC(=O)C[C@H]1C[C@@H]2c3cc(NC(=O)Nc4ccc(OC)cc4)ccc3O[C@@H]2[C@H](CO)O1	.	.	.	.	.	12.6	.	.
Cc1ccc(S(=O)(=O)c2ncccc2N)cc1	8.3	-1.8	-9.9	2.6	-3.0	0.5	.	.
O=C(NC(=S)NNC(=O)c1cccs1)c1ccccc1	3.4	-0.3	25.6	-20.3	0.9	3.1	.	.
